This note sets out measurements from PubChem BioAssay.

The subject of assay [1] is Human papillomavirus type 1a protein E7 (residues 44-93). Briefly: HPV1a E7 fragment binders on microarrays, primary screen, biochemical, small-molecule microarray, residues 44-93, 635 nm fluorescence (AID 1108).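 Further: E7 fragment applied at 1 µg/mL in TBST for 1 h at 4 C; score combines spot fluorescence with its signal to noise ratio.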 The note with it: small-molecule microarray binding, fluorescence 635 nm; higher = more signal.
Assay [2] can be described thus: modulators of HCV replicon luciferase signal, primary screen, HCV replication inhibitor project, Huh7 cells, luciferase reporter (AID 1109).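 Further: huh7 hepatoma cells harbouring a luciferase neomycin HCV replicon reporter; luciferase luminescence as measure of HCV replicon replication; test concentration not given here.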 Particulars: 48 h, higher = more signal.
In assay [3] the target is Left-right determination factor 2 (Homo sapiens) (UniProt O00292). Put plainly: LEFTY2 binders on small-molecule microarrays, primary screen, biochemical, small-molecule microarray, 635 nm fluorescence scan (AID 1110). The note with it: LEFTY2 binding, higher = more signal.
Assay [4] concerns the target Calmodulin-1 (Homo sapiens) (UniProt P0DP23). Put plainly: CALM1 binders on microarrays, EGTA buffer, profiling panel, biochemical, small-molecule microarray, Cy5-labelled CALM1 (AID 1111).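 Further: labelled calmodulin applied in Tris saline Tween buffer holding calcium plus EGTA and DTT.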 The note with it: Cy5-CALM1 binding fluorescence, higher = more signal.
Assay [5] shares this target. Briefly: calcium-bound CALM1 binders on microarrays, profiling panel, artefact control for SMM control-protein annotation, biochemical, small-molecule microarray, Cy5-labelled CALM1, plus calcium (AID 1112).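 Further: score merges spot fluorescence with signal to noise from triplicate slides.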 The note with it: Cy5-CALM1 binding fluorescence, higher = more signal.
Assay [6] is described as follows: small-molecule microarray binders of probe aWnt5a, primary screen, biochemical, biotinylated probe, 635/667 nm fluorescence (AID 1113).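 Further: score merges 667 nm fluorescence intensity with signal-to-noise per printed feature.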 The note with it: higher = more signal.
Assay [7] can be described thus: small-molecule microarray binders of probe aShh, primary screen, biochemical, biotinylated probe, 635/667 nm fluorescence (AID 1114).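 Further: probe is biotin-labelled aShh protein from a stem cell growth factor screen; measures binding of labelled protein to compounds printed on the slide; score merges feature fluorescence at 667 nm with signal-to-noise.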 Particulars: higher = more signal.
Assay [8] can be described thus: small-molecule microarray binders of probe aNog, primary screen, biochemical, biotinylated probe, 635/667 nm fluorescence (AID 1115).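 Further: probe is biotinylated aNog protein used at 0.15 µg/mL for 1 h at 4 C; z-score combines 667 nm fluorescence of each spot with its signal to noise.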 The note with it: higher = more signal.
Assay [9] addresses Torsin-1A-interacting protein 1 (Homo sapiens) (UniProt Q5JTV8). Briefly: LAP1 binders from COS7 cell lysate, primary screen, small-molecule microarray, 635/667 nm fluorescence (AID 1116). The note with it: COS7-hLAP1 lysate binding, 635 nm fluorescence, higher = more signal.
The target of assay [10] is Alpha-bungarotoxin (Bungarus multicinctus) (UniProt P60615). Briefly: alpha-bungarotoxin binders on microarray, profiling panel, artefact control for SMM control protein annotation, biochemical, small-molecule microarray, Alexa647 label, 635/667 nm fluorescence (AID 1117). Particulars: alpha-BTX-A647 binding fluorescence, higher = more signal.
Another assay deals with Albumin (Bos taurus) (UniProt P02769). Put plainly: bovine serum albumin binders on microarray, profiling panel, artefact control for SMM control protein annotation, biochemical, small-molecule microarray, Alexa647 label, 635/667 nm fluorescence (AID 1118).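 Further: score merges 667 nm emission intensity and signal-to-noise per printed compound spot.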 The note with it: BSA-A647 binding, fluorescence 635 nm, higher = more signal.
Assay [11] can be described thus: small-molecule microarray binders of probe aXIP, primary screen, biochemical, NeuroSMM set, 635/667 nm fluorescence (AID 1119).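 Further: probe is the protein aXip251-270 applied at 1 µg/mL to compound-printed slides; binding of probe to printed compounds measured as 667 nm fluorescence plus signal to noise.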 The note with it: higher = more signal, called active from +8 up or from −8 down.
A short description of assay [12]: small-molecule binders of probe aNOTCH3, primary screen, biochemical, small-molecule microarray, 635/667 nm fluorescence (AID 1120).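 Further: probe is a biotin-tagged antibody raised against NOTCH3 rather than NOTCH3 protein; score merges spot fluorescence near 667 nm with spot signal to noise.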 The note with it: higher = more signal.
Assay [13] can be described thus: small-molecule binders of probe aNOTCH2, primary screen, biochemical, small-molecule microarray, 635/667 nm fluorescence (AID 1121).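 Further: score merges feature fluorescence read at 667 nm with its signal to noise.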 Particulars: higher = more signal.
Assay [14] addresses Carbonic anhydrase 2 (Homo sapiens) (UniProt P00918). Put plainly: CAII small-molecule binders, profiling panel, biochemical, small-molecule microarray, Alexa647-labelled CAII (AID 1122). The note with it: CAII-A647 binding fluorescence, higher = more signal.
Assay [15] can be described thus: COS7 lysate on small-molecule microarray, probe aHis, 635 nm (AID 1123).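 Further: z-score combines 667nm fluorescence intensity with signal-to-noise per printed compound spot.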 Particulars: COS7 cell lysate, fluorescence, higher = more signal.
A short description of assay [16]: compound binding in COS7 lysate, probe aLAP1, primary screen, cell lysate, small-molecule microarray (AID 1124).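 Further: lysate comes from COS7 cells expressing LAP1 and is applied at 0.3 µg/mL; score merges spot fluorescence near 667 nm with signal-to-noise over triplicate slides.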 Particulars: probe aLAP1, fluorescence, higher = more signal.
For the next assay, the system named is Sam68 (KHDRBS1). Briefly: Sam68 small-molecule binders, primary screen, biochemical, small-molecule microarray, 635 nm fluorescence (AID 1125).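 Further: score merges 667 nm channel intensity with signal to noise over triplicate slides.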 The note with it: small-molecule microarray binding, higher = more signal.
For assay [17], the system named is Chordin-like protein 2 (CHRDL2). Put plainly: CHRDL2 small-molecule binders, primary screen, biochemical, small-molecule microarray, 635 nm fluorescence (AID 1126).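 Further: printed compound slides probed with Chrdl2 protein at 4 µg/mL for 1 h at 4 C; score merges 667 nm emission intensity with signal to noise over three replicate slides.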 The note with it: small-molecule microarray binding, fluorescence 635 nm; higher = more signal.
In assay [18] the target is Concanavalin-A (Canavalia ensiformis) (UniProt P02866). Put plainly: ConA small-molecule binders, primary screen, artefact control for SMM control protein annotation, biochemical, small-molecule microarray, Alexa647 label, 635 nm (AID 1127).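 Further: z combines 667 nm emission intensity with signal-to-noise across three replicate slides.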 The note with it: ConA-A647 binding fluorescence, higher = more signal.

Active and inactive are the calls of the source.

Left-right determination factor 2 (Homo sapiens), sequence (O00292 whole entry, looked up): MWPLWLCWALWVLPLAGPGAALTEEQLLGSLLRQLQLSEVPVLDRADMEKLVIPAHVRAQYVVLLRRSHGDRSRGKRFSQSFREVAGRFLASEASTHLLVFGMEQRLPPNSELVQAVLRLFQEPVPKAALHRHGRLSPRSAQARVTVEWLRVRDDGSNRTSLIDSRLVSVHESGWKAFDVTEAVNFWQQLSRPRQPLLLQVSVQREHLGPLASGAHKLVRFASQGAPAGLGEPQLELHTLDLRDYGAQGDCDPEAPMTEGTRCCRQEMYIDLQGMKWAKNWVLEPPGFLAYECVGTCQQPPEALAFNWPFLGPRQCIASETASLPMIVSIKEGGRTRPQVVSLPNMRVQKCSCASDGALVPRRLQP
Torsin-1A-interacting protein 1 (Homo sapiens), sequence (Q5JTV8 whole entry, looked up): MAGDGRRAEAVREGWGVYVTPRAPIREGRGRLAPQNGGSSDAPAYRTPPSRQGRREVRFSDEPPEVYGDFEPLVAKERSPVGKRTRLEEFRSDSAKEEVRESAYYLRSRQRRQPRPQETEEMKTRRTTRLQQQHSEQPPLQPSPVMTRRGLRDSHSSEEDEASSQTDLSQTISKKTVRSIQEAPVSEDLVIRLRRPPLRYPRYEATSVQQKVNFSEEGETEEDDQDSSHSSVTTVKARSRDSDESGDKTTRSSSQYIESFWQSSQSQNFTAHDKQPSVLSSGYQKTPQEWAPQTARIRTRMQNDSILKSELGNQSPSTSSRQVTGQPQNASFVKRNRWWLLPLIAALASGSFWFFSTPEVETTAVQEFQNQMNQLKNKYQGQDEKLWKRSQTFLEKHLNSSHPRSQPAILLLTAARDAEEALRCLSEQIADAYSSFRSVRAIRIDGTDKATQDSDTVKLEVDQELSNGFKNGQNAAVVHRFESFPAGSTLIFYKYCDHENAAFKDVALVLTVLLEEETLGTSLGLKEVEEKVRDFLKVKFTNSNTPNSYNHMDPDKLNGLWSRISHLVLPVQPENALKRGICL
Alpha-bungarotoxin (Bungarus multicinctus), sequence (P60615 whole entry, looked up): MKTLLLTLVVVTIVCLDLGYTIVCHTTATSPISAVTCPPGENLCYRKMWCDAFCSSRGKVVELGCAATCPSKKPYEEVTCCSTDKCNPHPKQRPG
Albumin (Bos taurus), sequence (P02769 whole entry, looked up): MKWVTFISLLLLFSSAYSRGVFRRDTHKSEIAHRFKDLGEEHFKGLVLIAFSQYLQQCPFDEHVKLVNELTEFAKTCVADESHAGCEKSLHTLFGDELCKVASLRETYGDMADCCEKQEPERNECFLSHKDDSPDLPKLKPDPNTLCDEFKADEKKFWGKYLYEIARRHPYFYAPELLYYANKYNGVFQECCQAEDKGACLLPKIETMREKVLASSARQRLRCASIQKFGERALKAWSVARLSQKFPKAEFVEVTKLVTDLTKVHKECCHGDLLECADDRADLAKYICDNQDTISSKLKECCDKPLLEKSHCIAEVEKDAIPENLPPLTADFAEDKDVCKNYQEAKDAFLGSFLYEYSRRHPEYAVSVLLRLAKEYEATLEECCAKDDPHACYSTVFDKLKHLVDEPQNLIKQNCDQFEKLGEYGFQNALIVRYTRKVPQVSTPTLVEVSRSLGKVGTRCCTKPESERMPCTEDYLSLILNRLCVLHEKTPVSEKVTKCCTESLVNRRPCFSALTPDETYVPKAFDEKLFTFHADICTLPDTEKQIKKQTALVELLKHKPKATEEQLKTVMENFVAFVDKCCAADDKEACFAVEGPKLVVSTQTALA
Concanavalin-A (Canavalia ensiformis), sequence (P02866 whole entry, looked up): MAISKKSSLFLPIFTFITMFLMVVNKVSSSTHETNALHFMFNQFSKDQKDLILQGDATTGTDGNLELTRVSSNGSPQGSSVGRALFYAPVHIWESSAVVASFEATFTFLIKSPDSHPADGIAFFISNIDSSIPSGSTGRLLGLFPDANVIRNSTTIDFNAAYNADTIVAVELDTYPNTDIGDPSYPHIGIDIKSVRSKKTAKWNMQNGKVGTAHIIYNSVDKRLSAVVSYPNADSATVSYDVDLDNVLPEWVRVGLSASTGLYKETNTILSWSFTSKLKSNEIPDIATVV

Take `[N-]=[N+]=NCc1ccccc1C[C@@]1(C(=O)N2CCCCC2)N=C(c2ccc(OCCCO)cc2)O[C@@H]1c1ccccc1CN=[N+]=[N-]`: the composite z-score in assay [1] was 0.905; in [3], -0.133; in assay [4], 2.02; in assay [5], 1.37; in assay [6], -0.101; in assay [7], -0.0626. Further, the composite z-score in [8] is 1.31; in assay [9], 1.01; in assay [10], 1.5; with Albumin (Bos taurus), 0.36; in [12] it was 0.0435; in [13], 0.0515. The composite z-score is 0.711 in assay [14]; 1.81 in assay [15]; 1.06 in [16]; 1.08 with Sam68 (KHDRBS1); -1.07 in assay [17]; 1.09 in [18]. In assay [2], this compound registered a z-score of -2.73. Further, the composite Z-score in assay [11] was 0.569 (inactive).

Take `Cc1ccc(S[C@]2(C(=O)NC(C)C)CC(=O)N(Cc3ccccc3Cl)[C@@H]2c2ccc(CO)cc2)cc1`: the composite z-score in assay [1] was 0.949; in assay [3], -1.76; in [4] it was -0.142; in assay [5] it was 0.214; in assay [6] it was -0.154; in assay [7] it was -0.0035. Further, the composite z-score in assay [8] is -0.429; in assay [9] it was 0.98; in assay [10] it was 1.07; with Albumin (Bos taurus), 0.29; in assay [12] it was -0.294; in assay [13] it was -0.146. In addition, the composite z-score was 0.717 in assay [14]; 0.634 in assay [15]; 0.542 in [16]; -1.21 in the assay on Sam68 (KHDRBS1); -1.85 in assay [17]; -0.744 in [18]. In assay [2], the z-score is -1.81. The composite Z-score in assay [11] is 0.0728 (inactive).

As for `NCCCCCNC(=O)[C@H]1C[C@H]2C(=O)N[C@@H](Cc3ccccc3)C(=O)N2[C@H]1c1ccc(O)cc1`, the composite z-score in assay [1] turned out to be 1.05; in assay [3], 0.202; in assay [4] it was 2.24; in assay [5], 1.14; in assay [6] it was 0.183; in assay [7], 0.596. In addition, the composite z-score was 0.859 in assay [8]; 0.456 in assay [9]; 0.949 in assay [10]; 0.819 in the assay with Albumin (Bos taurus); 0.248 in assay [12]; 0.197 in [13]. Besides, the composite z-score in assay [14] amounted to 0.487; in assay [15], 1.23; in [16], 1.23; in the assay with Sam68 (KHDRBS1) it was 1.28; in assay [17], 0.518; in [18], 1.08. Further, the z-score in [2] came to 0.0505. Moreover, in [11], the composite Z-score was 0.491 (inactive).

On to `COCCOC(=O)N1C(=O)[C@@]2(c3ccccc31)[C@H](c1ccc(OCCO)cc1)N1[C@H](c3ccccc3)[C@H](c3ccccc3)OC(=O)[C@H]1[C@@H]2C(=O)N1CCCCCCC1`, for which the composite z-score amounted to 1.52 in assay [1]; 1.83 in assay [3]; 3.21 in [4]; 1.79 in [5]; 1.61 in assay [6]; 3.26 in [7]. For the same compound, the composite z-score was 3.73 in assay [8]; 5.85 in assay [9]; 5.03 in assay [10]; 0.915 with Albumin (Bos taurus); 2.31 in assay [12]; 1.18 in [13]. The composite z-score in [14] worked out at 1.08; in assay [15], 5.33; in assay [16], 1.22; with Sam68 (KHDRBS1), 1.35; in [17] it was 1.7; in assay [18], 1.24. Besides, the z-score in assay [2] is -1.56. Also, the composite Z-score in assay [11] is 7.84 (inactive).

For `C=C[C@@H](OC)[C@H](OC(=O)Nc1ccc(SC)cc1)c1ccc(OCCO)cc1`, the composite z-score in [1] is 1.44; in [3], 0.0128; in [4], 0.469; in assay [5] it was -0.0827; in assay [6], -0.0735; in [7], 0.0639. The composite z-score in assay [8] is 0.36; in [9], 1.03; in [10] it was 1.36; with Albumin (Bos taurus) it was 0.687; in assay [12], 0.23; in [13], -0.101. For the same compound, the composite z-score in assay [14] worked out at 0.361; in assay [15], 1.89; in assay [16] it was 0.35; in the assay on Sam68 (KHDRBS1), 1.34; in [17] it was 0.207; in assay [18] it was 0.89. Moreover, in assay [2], the z-score worked out at 0.462. In addition, the composite Z-score in assay [11] is 0.0939 (inactive).

Consider `[N-]=[N+]=Nc1ccccc1C[C@]1(C(=O)NCc2ccccc2)COC(c2ccc(OCCCO)cc2)=N1`, for which the composite z-score in [1] is 1.4; in assay [3], -0.576; in assay [4] it was 0.575; in assay [5] it was 0.154; in [6], 0.0004; in assay [7], -0.167. Also, the composite z-score in assay [8] was 0.919; in assay [9] it was 1.42; in assay [10], 1.04; with Albumin (Bos taurus) it was 0.784; in assay [12], 0.0945; in assay [13] it was -0.0859. Moreover, the composite z-score in [14] was 0.383; in [15], 2.52; in assay [16], 0.171; in the assay on Sam68 (KHDRBS1), 1.3; in assay [17], -0.362; in assay [18], 0.995. This compound yielded a z-score in assay [2] of -3.22. The composite Z-score in assay [11] was -0.135 (inactive).
